# Bioassay records: PubChem BioAssay, Corson Lab, School of Medicine, Indiana University
# This excerpt belongs to a sample that is enriched for hits.
# FECH block: inhibitors of human ferrochelatase; 20,000 compounds, 3.3% hits; purified FECH, Ni-mesoporphyrin absorbance 550 nm; P22830; calls only at 10 µM (by protocol);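 active = enzyme reaction rate more than 3 SD below the solvent-only control wells on the same plate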;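 also: lower slope than DMSO wells means FECH inhibition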
# Target sequence (P22830 whole entry, looked up): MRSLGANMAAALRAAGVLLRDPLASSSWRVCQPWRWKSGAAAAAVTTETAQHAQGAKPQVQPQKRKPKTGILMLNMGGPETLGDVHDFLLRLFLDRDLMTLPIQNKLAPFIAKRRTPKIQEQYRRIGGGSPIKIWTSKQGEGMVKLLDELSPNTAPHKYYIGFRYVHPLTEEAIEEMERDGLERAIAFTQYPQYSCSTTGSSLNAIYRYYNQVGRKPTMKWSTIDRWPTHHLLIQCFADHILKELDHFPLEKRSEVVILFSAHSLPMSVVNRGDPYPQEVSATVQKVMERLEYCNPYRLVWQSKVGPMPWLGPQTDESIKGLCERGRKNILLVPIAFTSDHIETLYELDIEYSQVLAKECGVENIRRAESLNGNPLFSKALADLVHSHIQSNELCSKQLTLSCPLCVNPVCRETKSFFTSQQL
# Calls only; 0 = inactive; + = active, no number.
SMILES,FECH block
COc1ccc(S(=O)(=O)N2CCN(c3cc(-c4ccc(F)cc4)ncn3)CC2)cc1Cl,0
CN(Cc1cnc(N2CCOCC2)nc1)Cc1cccc2ncccc12,0
COc1ccc(S(=O)(=O)NCCn2c(-c3ccc(C)cc3)nc3cccnc32)cc1,0
O=C(CN1CCN(Cc2ccccc2Cl)S1(=O)=O)NCc1ccccc1Cl,0
Cc1ccccc1OCC1CCCN(C(=O)c2cc3n(n2)CCNC3)C1 (stereo not given),0
C=CCN(Cc1ccccc1OC)C(=O)c1cccc(N(C)C)c1,0
Cc1ccc(-c2cc(Nc3cccc(O)c3)nc(C)n2)cc1,0
CCOc1ccc(S(=O)(=O)NCCn2c(-c3ccc(F)cc3)nc3cccnc32)cc1,0
CCc1c(C)nc2ncnn2c1Sc1ccc(NC(=O)c2cccc(OC)c2)cc1,0
Cc1cccc(-c2cc(N3CCN(C(=O)Nc4cccc(C)c4C)CC3)ncn2)c1,0
CN1CCCn2nc(C(=O)NCCc3csc(-c4cnccn4)n3)cc2C1,0
O=c1c2c(nc3nc(CNc4ccc(F)cc4)[nH]n13)CCC2,+
Cc1ccsc1[C@@H]1CCN(C(=O)CCc2nncn2C)C[C@H]1O,0
CCc1cc(Sc2ccc(NC(=O)Nc3cccc(F)c3)cc2)n2ncnc2n1,0
O=c1c(Nc2ccccc2F)c(-c2ccc3c(c2)CCCC3)c1=O,+
Cc1ccc(CN2CCCN(CC(=O)NCCc3ccccc3)S2(=O)=O)cc1,0
COCCc1noc(CN2CCc3onc(-c4ccc(Cl)cc4)c3C2)n1,0
N[C@@H]1c2ccccc2C2(CCN(C(=O)c3nccc4ccccc34)CC2)[C@H]1O,0
Cc1noc2ncnc(NCCc3ccc(S(N)(=O)=O)cc3)c12,0
c1cc2c(c(-c3cc(N4CCOCC4)ncn3)c1)CCNC2,0
COc1cccc(C(=O)Nc2cccc(OCc3cc(=O)n4ccc(C)cc4n3)c2)c1,0
Cc1ccc(N2C(=O)CCS2(=O)=O)cc1S(=O)(=O)N1CCC(C(N)=O)CC1,0
CC(C)(C)C(Cn1ccnc1)NC(=O)C1(N)CC1 (stereo not given),0
CC(C)NC(=O)CSc1nc(-c2cccc(Cl)c2)nc2cc(=O)[nH]n12,0
Cc1cccc(C)c1NCc1cc(=O)n2[nH]c(-c3ccc(C(C)(C)C)cc3)nc2n1,+
SMILES,FECH block
COc1ccc(NC(=O)CN2CCN(Cc3ccc(F)cc3Cl)S2(=O)=O)cc1Cl,+
Cc1ccc(CNC(=O)C2(C)Cn3nc(C(=O)NCc4cccnc4)cc3C(=O)N2C)cc1 (stereo not given),0
O=C(Nc1cccc(Br)c1)N1CCC(n2cnc3cccnc32)CC1,0
Cc1cccc(NC(=O)N2CCC(n3cnc4cccnc43)CC2)c1,0
Cc1ccc(NS(=O)(=O)c2cc(N3C(=O)CCS3(=O)=O)ccc2C)cc1C,0
COc1ccc(C)cc1-n1c(SCC(=O)O)nnc1-c1cc(C)nn1C,0
Cc1ccsc1C(=O)NC(C(=O)O)c1c(C)n[nH]c1C (stereo not given),0
CNC(=O)Cc1ccc(-c2ccc(-c3ccn[nH]3)cc2)cc1,0
CC(C)c1ccc2c(c1)-c1ccccc1S(=O)(=O)N2CC(=O)NCCSC1CCCCC1,0
CCOC(=O)c1cc2ccsc2n1CC(=O)Nc1c(C)cc(C)cc1C,+
COc1ccc(-c2cc(C(=O)Nc3ccc(S(N)(=O)=O)cc3)no2)cc1,+
CC(C)C1CN(c2cncc(C(=O)N3CCCC3)n2)CCCN1CC1CC1 (stereo not given),0
CCCC(=O)Nc1ccc(CC(=O)N[C@H]2CCCCNC2=O)cc1,0
Cc1ccccc1-c1cc(N2CCN(S(=O)(=O)Cc3ccccc3)CC2)ncn1,0
O=C1CCS(=O)(=O)N1c1ccc(S(=O)(=O)NC2CCCCC2)cc1,0
NC1(C(=O)O)CCN(Cc2ccc(OCC(=O)N3CCCCC3)cc2)C1 (stereo not given),0
Cc1ccc(NCc2cc(=O)n3[nH]c(-c4ccc(C(C)(C)C)cc4)nc3n2)c(C)c1,+
Clc1ccc(Nc2nc(NCC3CCCO3)nc3c2cnn3-c2ccccc2)cc1 (stereo not given),+
CNC(=O)CN(C)Cc1nc(-c2ccc(OC)c3ccccc23)oc1C,0
Cc1cc(N(C)C)nc(N2CCN(S(=O)(=O)c3ccc(Cl)cc3)CC2)n1,0
Cc1ccc(NC(=O)NCCn2c(-c3ccncc3)nc3cccnc32)c(C)c1,+
O=C(Nc1ccc(F)cc1F)N1CCC(n2cnc3cccnc32)CC1,0
Cc1ccc(-c2cc(N3CCN(S(=O)(=O)c4ccc(F)cc4)CC3)ncn2)cc1,0
Cc1ccccc1-c1nc2nc(CNc3ccccc3F)cc(=O)n2[nH]1,+
CCc1cc(Sc2ccccc2NC(=O)Cc2cccc(OC)c2)n2nc(C)nc2n1,0
SMILES,FECH block
C#CCN(CC=C)C(=O)C1(Oc2ccc(C)cc2)CCNCC1,0
O=C(Nc1nc2n(n1)C(c1ccccc1)C=C(c1ccc(Cl)cc1)N2)c1ccccc1 (stereo not given),0
CCCNC(=O)N1CCC(n2cnc3cccnc32)CC1,0
Cc1c(Cl)cccc1Nc1c(-c2ccc3c(c2)CCCC3)c(=O)c1=O,0
Cc1ccc(S(=O)(=O)NCCn2c(C(F)(F)F)nc3cccnc32)cc1C,0
CCC(CC)C(=O)Nc1cc(C)nn1-c1ncnc2c1cnn2-c1cccc(Cl)c1,+
O=C(c1ccc(F)c(F)c1)C1CCN(C(=O)c2cn[nH]n2)CC1,0
NS(=O)(=O)c1ccc(NC(=O)c2nc(SCc3ccccc3F)ncc2Cl)cc1,0
NS(=O)(=O)c1ccc(NC(=O)Cc2csc(NC(=O)NC3CCCC3)n2)cc1,0
CCCc1c(C)nc2ncnn2c1Sc1ccc(NC(=O)c2ccc(OC)c(OC)c2)cc1,+
CCCc1cc(=O)n2[nH]c(CNc3cccc(Cl)c3C)nc2n1,+
CCc1c(C)nc2ncnn2c1Sc1ccc(NS(=O)(=O)c2cc(Cl)ccc2OC)cc1,+
CNc1nc(Nc2cccc(F)c2)c2cnn(-c3ccccc3)c2n1,0
OCC#Cc1csc(CN2CC3CC4CC2C[C@@H](C4)C3)c1,0
CCc1ccc2c(c1)-c1ccccc1S(=O)(=O)N2CC(=O)NCCCn1ccnc1,+
CC(C)n1c(CNS(=O)(=O)c2ccc(F)c(Cl)c2)nc2cccnc21,0
Cc1ccc(-c2nc3cccnc3n2CCNS(=O)(=O)c2ccc(CC(C)C)cc2)cc1,0
O=C1CC(c2ccc(Br)s2)=Nc2ccccc2N1,0
Cc1nc2nc(C)c(NC(=O)Nc3ccccc3Cl)c(=O)n2[nH]1,0
COc1ccc(S(=O)(=O)Nc2cnc(N(CC(C)C)CC(C)C)c(C(=O)O)c2)cc1,+
CCc1ccc2c(c1)-c1ccccc1S(=O)(=O)N2CC(=O)NCc1ccccn1,+
CN1C(=O)c2ccccc2Sc2cc(-c3noc(COc4ccc(F)cc4)n3)ccc21,0
Cc1ccc(-c2ccc(N3CCC(C(=O)NC(C)C)CC3)nn2)cc1,0
COc1ccc(CNC(=O)C2CCCN2c2nnc(N3CCCC3=O)s2)c(OC)c1 (stereo not given),+
O=C(Cn1nc(N2CCN(c3ccc(F)cc3)CC2)ccc1=O)NCc1ccccc1,0
CC(C)Cc1cc(C(=O)NCc2nncn2C2CCCCC2)n(C)n1,0
CCOc1ccc(NC(=O)Cn2c(C(=O)OC)cc3ccsc32)cc1,0
CCc1ccc(-n2c(CN3CCN(S(=O)(=O)c4ccc(C)c(C)c4)CC3)nc3cccnc32)cc1,0
